# Compound activity as filed in PubChem BioAssay.
# TEAD-YAP inh = TEAD-YAP interaction inhibition. inhibition, % at 9.12 µM. 640,000 tested, 1.4% active. HEK-TIYL cells, TEAD-Gal4/YAP UAS-luciferase luminescence; in the data active = inhibition above about 32%;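 also: 0% = median of test compound wells and 100% = reference inhibitor wells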
# GPR151 ag = activates the human receptor GPR151 | Q8TDV0 | PathHunter beta-arrestin GPR151 cells, luminescence | activation, % at 11.2 µM | 650,000 tested, 1% active | AID 1508602; in the data active = activation above about 4.9%;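 also: 0% = median of compound wells and 100% = cells with positive control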
# FBW7 act = human FBW7 E3 ligase activation, primary screen. Q969H0. AlphaScreen FBW7–phospho-cyclin E peptide binding, activator screen. normalized activity (activation), % at 26.1 µM. 650,000 tested, 0.13% active; in the data active = normalized activity above about 1.9%;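 also: purified mutant Fbw7 with reduced substrate affinity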
# Target sequence (Q969H0 whole entry, looked up): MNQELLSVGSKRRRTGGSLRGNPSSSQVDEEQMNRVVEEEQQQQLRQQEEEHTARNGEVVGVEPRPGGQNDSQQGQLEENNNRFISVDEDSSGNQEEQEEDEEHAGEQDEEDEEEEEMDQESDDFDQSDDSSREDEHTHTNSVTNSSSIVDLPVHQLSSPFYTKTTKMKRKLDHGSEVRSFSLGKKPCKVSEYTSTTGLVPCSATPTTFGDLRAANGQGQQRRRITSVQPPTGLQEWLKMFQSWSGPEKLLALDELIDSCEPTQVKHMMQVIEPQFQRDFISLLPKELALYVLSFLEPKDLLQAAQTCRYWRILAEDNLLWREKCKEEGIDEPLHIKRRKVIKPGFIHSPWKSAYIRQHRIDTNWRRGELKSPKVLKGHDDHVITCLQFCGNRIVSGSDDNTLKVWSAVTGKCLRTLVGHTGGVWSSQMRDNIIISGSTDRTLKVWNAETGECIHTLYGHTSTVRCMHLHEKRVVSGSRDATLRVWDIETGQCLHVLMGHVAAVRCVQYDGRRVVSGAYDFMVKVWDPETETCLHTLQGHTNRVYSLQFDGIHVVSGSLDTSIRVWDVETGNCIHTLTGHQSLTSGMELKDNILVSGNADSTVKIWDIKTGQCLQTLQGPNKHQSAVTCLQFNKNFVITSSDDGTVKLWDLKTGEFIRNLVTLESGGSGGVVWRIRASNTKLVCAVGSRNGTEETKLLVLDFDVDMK
# MITF inh = human MITF inhibition, primary screen. AID 1259374. inhibition, % at 2.6 µM. AlphaScreen MITF homodimerization, bead proximity signal. 650,000 tested, 0.91% active. O75030; in the data active = inhibition above about 50%;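 also: 0% = vehicle wells with protein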
# The depositor's hits bear a star. A selection: hits, their analogues and other compounds. The true share with any hit is near 3.5%.
SMILES,TEAD-YAP inh,GPR151 ag,FBW7 act,MITF inh
CCOC(=O)C1(CC2CCCCO2)CCN(C(=O)c2cc3ncccn3n2)CC1 (centres undefined),-7,1,0,-10
Cc1ccc(C(=O)N2CCN(c3ccc([N+](=O)[O-])cc3)CC2C)cc1 (centres undefined),39*,1,0,5
CC(C)CN(CC(C)C)S(=O)(=O)c1ccccc1[N+](=O)[O-],-5,1,0,-4
O=C1CCCN1CCn1cnc2c(NCc3cccc(C(F)(F)F)c3)nc(-c3csc4ccccc34)nc21,-6,-2,0,16
CCS(=O)(=O)c1ncc(Cl)c(C(=O)Nc2cccc(Cl)c2C)n1,57*,1,0,12
COc1ccc(/C=C(/C#N)c2cccc([N+](=O)[O-])c2)c(OC)c1,8,-1,0,15
CCN1CCN(C(=O)c2cc(C(C)C)n(-c3nc4ccccc4s3)n2)CC1,81*,0,0,-4
Cc1ccc(NC(=O)CC2SC(N)=NC2=O)cc1 (centres undefined),-7,1,0,6
O=C(Nc1cccc(Cl)c1)c1cn(-c2ccc(Cl)cc2)c(=O)c2ccccc12,-6,-1,0,15
CNC(=O)c1ncccc1Nc1cc(Nc2ccc(C(=O)N(C)C)cn2)ncc1C(F)(F)F,72*,0,0,-2
Cc1ccc(/C=C(\C#N)C(=O)Nc2ccc(C(F)(F)F)cc2)o1,-11,2,0,-5
CCOc1ccc(C2Oc3c(cc(Br)cc3OC)C=C2[N+](=O)[O-])cc1OC (centres undefined),62*,-1,0,23
O=C1OC(c2ccc(I)cc2)=N/C1=C\c1ccccc1,6,-3,0,9
O=C(c1ccc(Sc2cccc(Cl)c2)c([N+](=O)[O-])c1)N1CCCCCC1,-8,1,0,0
CCOC(=O)c1c(Cl)nc(Cl)c(Cl)c1Nc1cccc(F)c1,44*,1,0,-10
CC(=O)N(/N=C1\Sc2ccccc2C1=O)c1ccccc1I,76*,-1,0,29
CCOc1ccc(N2C(=O)CC(NC3CCCNC3=O)C2=O)cc1 (centres undefined),3,3,0,7
O=C(NCc1ccccc1)/C(=C\c1ccc(Cl)cc1)NC(=O)c1ccco1,3,-1,1,-18
CCN1CCN(Cc2ccc(NC(=O)Nc3ccccc3)cc2)CC1,52*,0,0,3
O=C(Nc1ccc2c(c1)OCO2)c1cc(-c2cccs2)on1,-45,-1,1,12
C=CCn1c(SCC(=O)Nc2ccccc2)nnc1-c1ccccc1O,33*,-1,0,-4
O=C(COC(=O)c1cccc(N2C(=O)c3ccccc3C2=O)c1)c1ccccc1,-28,2,0,5
COc1ccc(NC(=O)/C(C#N)=C/c2ccc(Br)o2)cc1,-14,0,0,9
O=C(CSc1nnnn1C1CCCC1)N1CCOCC1,-28,0,0,-6
O=C(O)CN1C(=O)/C(=N\N2C(=O)CSC2=S)c2ccccc21,5,-1,0,55*
SMILES,TEAD-YAP inh,GPR151 ag,FBW7 act,MITF inh
CCOc1ccc2cc(-c3ccccn3)c(=N)oc2c1,59*,-9,0,-15
COc1ccc(Nc2nc(N)c3ccccc3n2)cc1,73*,-11,0,23
CCOC(=O)c1ccccc1NC(=O)COc1cccc(C)c1C,1,-1,0,13
COc1ccc(N2COc3ccc4cc(Br)ccc4c3C2)cc1,0,0,0,3
COc1cc(Nc2nc(Nc3ccc(-n4ccnc4)cc3)nc3c2ncn3C(C)C)cc(OC)c1OC,40*,-2,0,-1
COC(=O)c1ccccc1NC(=O)CN(c1cc([N+](=O)[O-])ccc1OC)S(C)(=O)=O,-1,-1,0,14
O=C(Nc1ccc(Oc2ccccc2)cc1)c1ccc(F)c(S(=O)(=O)N2CCC3(CC2)OCCO3)c1,61*,-1,0,22
Cc1ccc(C(=O)c2sc3nc4c(cc3c2N)CCC4)c(C)c1,-21,0,2.0*,8
CCN(CC)S(=O)(=O)c1cc(C(=O)Nc2cccc(O)c2)ccc1Cl,73*,0,0,9
Cn1cnc(-c2ccccc2Nc2nc(Nc3ccc(N4CCOCC4)cc3)ncc2Cl)n1,33*,1,-1,27
Cc1cccc(NC(=O)C2CCCN(S(=O)(=O)c3ccc4c(c3)oc(=O)n4C)C2)n1 (centres undefined),34*,0,0,-12
CCOC(=O)CNC(=O)CN(C(=O)c1snc(C(N)=O)c1N)c1ccc(CC)cc1,-6,0,0,4
O=C(CN1CCOCC1)Nc1ccc(Br)cn1,11,-1,0,-2
CC1=NN(c2cccc(C(=O)O)c2)C(=O)/C1=C\c1ccccc1O,-25,1,-1,57*
O=c1[nH]c2ccc(S(=O)(=O)NCCO)cc2[nH]1,3,-1,0,2
Cc1cccc(NC(=O)c2cnc(N3CCN(c4ccccn4)CC3)c3ccccc23)n1,40*,0,0,5
Nc1ncc(N=Nc2cc(C(=O)O)ccc2Cl)s1,3,-2,0,9
CCOC(=O)c1sc(NC(=S)Nc2cccc(S(=O)(=O)N(C)C)c2)cc1C,6,4,0,5
Cc1nc(C)c(C(=O)N2CCN(Cc3csc(-c4ccccc4)n3)CC2)s1,40*,1,0,1
COc1cc(C=O)ccc1OCCN1CCOCC1,40*,0,0,1
CCOc1ccc(/C=N/NC(=O)/C(=C/c2ccccc2O)NC(=O)c2ccccc2)cc1,88*,-8,0,31
COc1cccc(C(=O)NCCCCN2CCOC(c3ccccc3)C2)c1 (centres undefined),11,-2,0,10
NC(=O)/C=C/C(=O)Nc1cccc(C(F)(F)F)c1,43*,0,0,11
Cc1cc(C2=NNC(=Nc3ccccc3)SC2)c(C)n1CC1CCCO1 (centres undefined),54*,0,0,7
CCOc1ccc(S(=O)(=O)Nc2ccccc2OC)cc1,42*,0,0,0
SMILES,TEAD-YAP inh,GPR151 ag,FBW7 act,MITF inh
CC(C)c1cc(C(=O)Nc2ccc(Cl)cn2)nn1-c1nc2ccccc2s1,46*,1,0,16
O=c1c(Cl)c(Cl)cnn1-c1ccc(Cl)cc1,82*,-1,1,11
Cc1ccc(CNCc2ccc(C(=O)O)s2)cc1,1,0,0,-1
COc1ccc(CN2CCc3nnc(C(C)NC(=O)c4ccco4)n3CC2)cc1 (centres undefined),12,-1,0,2
CC(C)N(Cc1nc(-c2ccccc2)no1)C(=O)CCN1C(=O)c2ccccc2C1=O,9,3,0,-8
COc1ccc(NC(=S)N2CCN(CCN3C(C)=CC(=C(C#N)C#N)C=C3C)CC2)cc1,3,0,0,2
COc1cccc(NS(=O)(=O)c2cc(C(=O)N3CCCC3)ccc2NCCc2ccc(OC)c(OC)c2)c1,4,0,0,8
CCN1CCN(C(=O)CN(c2ccc([N+](=O)[O-])cc2)S(=O)(=O)c2ccccc2)CC1,-6,-2,0,29
